APEX1 inh: APE1 (human) endonuclease inhibition. P27695. hit rate 0.35% among 350,000. recombinant APE1, TAMRA/BHQ-2 abasic DNA cleavage fluorescence. Potency, µM (series often up to 65.8 µM), for inactives: at the top dose activity change, negative = inhibition, usual class: inhibitors;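 note: potency is the fitted concentration of half-maximal effect; plate controls were vehicle for no effect and reference inhibitor for full effect; nearly all actives have a fitted effect of over 55% in size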
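Measures dequenching upon AP-site incision of a 5'-TAMRA/3'-BHQ-2 THF-containing duplex, 50 nM; human APE1 0.75 nM after 15 min room-temperature exposure to compound; kinetic three-point read at one-minute spacing.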
WRN inhibitor: blocks human WRN helicase; Q14191; WRN helicase unwinding, fluorescent forked duplex, kinetic; Potency, µM (top dose mostly 114 µM), for the others: at the top dose activity change, negative = inhibition, usual class: inhibitors; hit rate 0.46% among 360,000; note: potency is the fitted concentration of half-maximal effect; nearly all actives have a fitted effect of over 55% in size
Target sequence (Q14191 whole entry, looked up): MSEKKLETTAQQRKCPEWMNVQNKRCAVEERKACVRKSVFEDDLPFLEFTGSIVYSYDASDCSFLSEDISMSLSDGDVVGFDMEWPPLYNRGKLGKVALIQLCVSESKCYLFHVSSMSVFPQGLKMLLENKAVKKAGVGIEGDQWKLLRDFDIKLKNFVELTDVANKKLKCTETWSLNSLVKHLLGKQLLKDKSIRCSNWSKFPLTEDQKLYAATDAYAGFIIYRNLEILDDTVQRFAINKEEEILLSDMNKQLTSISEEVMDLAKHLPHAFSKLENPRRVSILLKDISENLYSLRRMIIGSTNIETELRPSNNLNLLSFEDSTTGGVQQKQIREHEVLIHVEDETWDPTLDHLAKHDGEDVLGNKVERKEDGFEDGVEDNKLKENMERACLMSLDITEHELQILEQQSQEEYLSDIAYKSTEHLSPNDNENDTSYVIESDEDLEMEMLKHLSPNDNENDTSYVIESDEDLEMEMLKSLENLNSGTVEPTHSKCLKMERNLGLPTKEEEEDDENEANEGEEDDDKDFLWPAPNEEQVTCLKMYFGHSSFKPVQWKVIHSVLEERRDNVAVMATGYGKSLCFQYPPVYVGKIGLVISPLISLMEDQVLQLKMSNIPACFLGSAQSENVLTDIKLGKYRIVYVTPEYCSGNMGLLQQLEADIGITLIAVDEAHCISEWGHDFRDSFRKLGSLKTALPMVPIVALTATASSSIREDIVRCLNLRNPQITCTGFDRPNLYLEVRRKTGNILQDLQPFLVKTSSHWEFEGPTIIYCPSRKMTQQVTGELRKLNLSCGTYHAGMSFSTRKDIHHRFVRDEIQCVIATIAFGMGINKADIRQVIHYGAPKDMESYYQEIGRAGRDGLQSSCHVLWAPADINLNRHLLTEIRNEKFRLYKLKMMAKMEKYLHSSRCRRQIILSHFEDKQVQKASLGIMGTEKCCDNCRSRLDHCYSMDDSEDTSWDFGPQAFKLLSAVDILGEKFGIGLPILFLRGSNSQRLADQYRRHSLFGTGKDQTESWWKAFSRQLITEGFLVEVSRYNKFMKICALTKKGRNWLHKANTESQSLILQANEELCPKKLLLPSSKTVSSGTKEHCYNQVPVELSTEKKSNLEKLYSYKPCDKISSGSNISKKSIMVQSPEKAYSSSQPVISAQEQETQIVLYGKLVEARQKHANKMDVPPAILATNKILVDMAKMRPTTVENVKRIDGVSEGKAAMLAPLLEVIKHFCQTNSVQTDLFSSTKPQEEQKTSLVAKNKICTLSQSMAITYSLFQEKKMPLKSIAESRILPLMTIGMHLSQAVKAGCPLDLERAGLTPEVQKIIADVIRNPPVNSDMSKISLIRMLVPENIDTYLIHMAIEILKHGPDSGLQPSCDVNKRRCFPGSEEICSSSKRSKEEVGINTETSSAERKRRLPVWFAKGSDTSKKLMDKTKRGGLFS
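Kinetic fluorescence helicase assay: unwinding of a quenched forked DNA duplex (100 nM final) with 2 mM ATP final raises red fluorescence (525/598 nm). Compounds sat 15 min at room temperature with 20 nM WRN beforehand.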
FEN1 inh: blocks human flap endonuclease 1 | Potency, µM (highest dose often 114 µM), without a hit: at the highest dose activity change, negative = inhibition, hits mostly inhibitors | Recombinant FEN1 flap cleavage, fluorescence, 15 min | hit rate 0.35% among 390,000; note: potency is the fitted concentration of half-maximal effect; nearly all actives have a fitted effect of over 65% in size
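Potency values derive from four-parameter Hill fits of normalized qHTS data. The reaction used 10 nM FEN1 preincubated 15 min at room temperature with compound, then 50 nM DNA substrate, read at 0 and 15 min.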
BLM inh: blocks DNA unwinding by human BLM helicase | recombinant BLM DNA unwinding, fluorescence dequenching | Potency, µM (titrated, usually from 56.1 µM), for inactives: at the highest dose activity change, negative = inhibition, most hits filed as inhibitors | hit rate 0.2% among 350,000 | AID 2528;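 note: potency is the fitted concentration of half-maximal effect; plate controls were vehicle for no effect and no enzyme for full effect; nearly all actives have a fitted effect of over 35% in size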
RECQ1 helicase: blocks DNA unwinding by human RECQ1; P46063; RECQ1 DNA unwinding, red fluorescence kinetic read; Potency, µM (titrated, usually from 57.3 µM), for the others: top-dose activity, negative = inhibition, hits mostly inhibitors; hit rate 0.54% among 240,000; AID 2549;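 note: potency is the fitted concentration of half-maximal effect; plate controls were vehicle for no effect and no enzyme for full effect; nearly all actives have a fitted effect of over 30% in size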
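RECQ1T1 50 nM; forked duplex (20 bp + 30-nt ss tails) 200 nM, ATP 2 mM final; pH 8.0, 2 mM MgCl2, 2.5 ug/ml poly(dI-dC); 15 min compound preincubation; discontinuous kinetic read over 2 h at RT.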
PI5P4Ka inh: blocks human PI5P4K alpha kinase activity | P48426 | PI5P4Kalpha enzyme, ADP-Glo luminescence, 60 min; active compounds read low | max response, % | hit rate 1.2% among 330,000; active = max response of -50% or lower; inconclusive = between -30% and -50%; inactive = -30% or higher; note: value at the top dose of about 77 µM
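Single end-point luminescence (ADP-Glo) quantified ADP from PI5P4Kalpha turnover; ATP 5 microM final, 1 h at RT, 0.1% CHAPS and 0.28 mM EGTA in HEPES pH 7.4.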
* hit, by the source's call; i = inactive; ? = inconclusive; · = no result given; [ ] = dose if it differs, or a comment. Shown are actives, neighbours in structure and some others; about 1.5% of the full set was active somewhere. Unless noted, calls come from the whole dose curve; as a rule, active = well fitted curve in the direction sought with a large enough effect; inconclusive = small, poorly fitted or top-dose-only effect, or another doubt; inactive = no such curve, though single readings can be large; an effect the other way counts as inactive or inconclusive. Unless noted, % is set by controls: 0 for no effect and ±100 for the full control effect.

SMILES	APEX1 inh	WRN inhibitor	FEN1 inh	BLM inh	RECQ1 helicase	PI5P4Ka inh
O=S(=O)(c1ccccc1C(F)(F)F)N1CCN(c2nc(-c3cccs3)nc3ccccc23)CC1	·	·	10.7%	·	·	·
O=C(/C=C\c1ccccc1)c1ccccc1O	1.1%[12.4 µM]	·	·	0.7%[12.4 µM]	i[11.5 µM]	·
COc1ccc(C(=O)CSc2nnc(-c3ccco3)n2CC2CCCO2)cc1 (configuration not stated)	-3.7%	2.9%	-2.8%	-5.4%	i	-10.9
COc1ccc(-n2c(O)c(/C=N/NS(=O)(=O)c3cccc([N+](=O)[O-])c3)c3ccccc3c2=O)cc1OC	0.4%	14.1µM*	-8.6%	-11.5%	21.7%	-10.1
Cc1ccc2c(c1C)-c1c(ccc(C)c1C)C(=O)C2=O	·	-25.9%	?	·	·	7.1
N#CCC(=O)N/N=C/c1coc2ccccc2c1=O	-5.7%	-13.4%[11.6 µM]	-5.2%	-9.1%	-16.7%	-86.1*
CC(C)(C)n1ncc2c(=O)n(Cc3ccc(F)cc3)cnc21	12.3%	·	13.3%	·	·	·
S=c1[nH]nc(-c2cc(-c3ccccc3)n[nH]2)n1/N=C/c1cccc(Cl)c1	-5.2%	50.1µM*	?	-19.6%	?	-15.3
N#Cc1c(-c2ccco2)cc(-c2ccc(F)cc2)nc1N	-9.5%	?	-6.8%	-17.1%	1.4%	-63.9*
O=C1CCCC(C(C(=O)OCc2ccccc2)C(=O)OCc2ccccc2)C1 (configuration not stated)	0.6%	·	·	1.5%	-7.0%	·
C[N+]1(Cc2ccccc2)CCC(C(=O)OCC2CCCC2)CC1 (configuration not stated)	-1.6%	·	·	·	12.8%	·
CCOC(=O)C(C)Sc1nnc(CNC(=O)c2ccc(OC)cc2)n1C1CCCCC1 (configuration not stated)	-0.4%	11.3%	10.2%	-1.6%	6.6%	·
CC(C)CN1C(=O)c2ccc(C(=O)Nc3ccccc3C(=O)O)cc2C1=O	46.8%	-1.7%	-7.5%	0.2%	·	-63.7*
Cc1ccccc1-c1noc(-c2ccc(N3CCN(C)CC3)c([N+](=O)[O-])c2)n1	·	·	-10.8%	-1.6%	·	·
O=C(Nc1ccccc1F)C1CCCN(S(=O)(=O)c2ccc(-n3cnnn3)cc2)C1 (configuration not stated)	81.0%[12.4 µM]	13.5%	-4.3%	-0.3%	·	2.6
CC(C)C[C@H](NC(=O)[C@H](CCCCN)NC(=O)CNC(=O)[C@H](CC(C)C)NC(=O)[C@@H](N)C(C)C)C(=O)N[C@@H](CO)C(=O)N[C@@H](CCC(N)=O)C(=O)N[C@@H](CCC(=O)O)C(=O)N[C@@H](CC(C)C)C(=O)N[C@@H](Cc1cnc[nH]1)C(=O)N[C@@H](CCCCN)C(=O)N[C@@H](CC(C)C)C(=O)N[C@@H](CCC(N)=O)C(=O)N[C@H](C(=O)N[C@@H](Cc1ccc(O)cc1)C(=O)N1CCC[C@H]1C(=O)N[C@@H](CCCNC(=N)N)C(=O)N[C@H](C(=O)N[C@@H](CC(N)=O)C(=O)N[C@H](C(=O)NCC(=O)N[C@@H](CO)C(=O)NCC(=O)N[C@H](C(=O)N1CCC[C@H]1C(N)=O)[C@@H](C)O)[C@@H](C)O)[C@@H](C)O)[C@@H](C)O	1.1%	·	·	0.7%	-11.9%	·
O=c1c2ccccc2c(-c2n[nH]c(=S)o2)nn1Cc1ccccc1	0.6%	-2.7%	-4.2%	-1.5%	-8.5%	-85.5*
Nc1c(C(=O)Nc2nccs2)sc2nc(-c3cccs3)cc(C(F)(F)F)c12	2.0%	-9.6%	-4.6%	?	0.3%	-16.3
COc1ccccc1C=C1SC(=S)NC1=O	·	-22.6%	-2.9%	·	·	-71.7*
Cc1nc2ccccn2c1C(=O)N/N=C/c1ccc([N+](=O)[O-])o1	-8.7%	?	?	-14.8%	?	-55.8*
Cc1ccc(S(=O)(=O)Nc2ccc(O)c3ncccc23)cc1	-7.3%	-26.2%	12.6µM*	-2.0%	-2.7%	0.8
COc1ccc(/C=N/Nc2ncnc3c2[nH]c2ccc(C)cc23)c(OC)c1OC	3.8%	?	?	-18.5%	i	-0.9
O=C(Nc1ccc(N2CCOCC2)cc1)Nc1ccc2nc(-c3ccco3)c(-c3ccco3)nc2c1	3.6%	-9.8%	1.9%	?	-7.8%	·
O=C(C[C@@H]1C/C=C\C[C@H](Cc2ccc(F)cc2)C(=O)OC[C@@H](Cc2c[nH]c3ccccc23)NC1=O)NCCO	11.9µM*	12.6%	-4.4%	·	·	-0.6
OC[C@H]1OC(O)(CN2CCOCC2)[C@H](O)[C@@H]1O (some centres not stated)	-1.9%	·	·	-2.5%	-15.3%	·
SMILES	APEX1 inh	WRN inhibitor	FEN1 inh	BLM inh	RECQ1 helicase	PI5P4Ka inh
N#Cc1ccc(CC(=O)c2ccccc2)[nH]c1=O	·	56.2µM*	2.9%	·	·	-16.5
COc1cc2sc3cc(NCCCN4CCOCC4)ccc3c(=O)c2cc1OC	-12.8%	-30.3%	?	·	·	3.6
CCOC(=O)C1=C(CN2CCN(c3ccc(Cl)cc3)CC2)NC(=O)NC1c1ccc(OC)cc1 (configuration not stated)	·	·	-22.3%	0.4%	·	·
COc1ccc(-c2cc3nc(C)c(CCC(=O)N4CCN(c5ccc(F)cc5)CC4)c(C)n3n2)c(OC)c1	·	·	1.2%	-5.1%	·	·
O=[N+]([O-])c1cc(CN2CCOCC2)c2cccnc2c1O	4.6%	-22.8%	28.2µM*	0.0%	-8.1%	-72.9*
Cc1cccc2c1-c1sc(C(=O)NCCc3ccc(Cl)cc3)cc1CO2	·	·	-15.4%	-13.0%	·	·
CCOC(OCC)c1nc(N)[nH]c(=O)c1CCCCc1ccccc1	·	-5.4%	-1.3%	·	·	-51.7*
O=C(NC(=S)Nc1ccc(CN2CCCCC2)cc1)c1cccc(OCc2ccccc2)c1	2.1%	-4.0%	-5.4%	-2.8%	-7.7%	2.0
O=C(C=Cc1ccco1)c1ccco1	·	-23.5%	-13.2%	·	·	-9.9
Nc1ccc(O)c(-c2nc3ccccc3s2)c1	-11.5%	-15.6%	-7.5%	-26.2%	-5.1%	?
O=C(Nc1cccc(Cl)c1)OCC#CCCl	1.58µM*	·	·	28.2µM*	28.2µM*	·
CC(C)(C)NC(=O)C(c1ccc(C(F)(F)F)cc1)n1c(=O)c(-c2ccco2)nc2ccccc21 (configuration not stated)	·	-9.0%	·	·	·	-64.2*
Cc1ccc(-c2nn(-c3ccccc3)cc2C2CC(c3cccs3)=NN2C(=O)CCCC(=O)O)cc1 (configuration not stated)	0.9%	?	50.1µM*	-9.5%	-3.8%	·
CCOc1ccccc1NC(=O)Nc1nnc(N2CCCCCC2)s1	·	·	-2.7%	-1.9%	·	·
O=C(CSc1ccc(-c2ccco2)nn1)c1ccc(F)cc1	-8.3%	44.7µM*	?	-8.4%	3.9%	-68.6*
Cc1cccc2sc(NNC(=O)c3cc(=O)c4ccccc4o3)nc12	6.3%	-0.1%	-15.0%	-4.9%	i	-52.0*
O=C(N=Nc1c(O)[nH]c2ccc([N+](=O)[O-])cc12)c1cc(-c2ccccc2Cl)nc2ccccc12	5.2%	-19.7%[11.6 µM]	-2.7%	3.98µM*	3.2%	?
O=C(/C=C1\C(=O)Nc2ccccc21)/C=C1\C(=O)Nc2ccccc21	-3.9%	-8.9%	-6.5%	-5.2%	-3.7%	-83.0*
Cc1ccc(SCc2c(C(=O)N/N=C/c3ccc(C)o3)nnn2-c2nonc2N)cc1	·	-3.1%	·	·	·	-54.8*
Cc1ccc(NC(=O)CN2C(=O)S/C(=C\c3ccc(-c4cccc(C(=O)O)c4C)o3)C2=O)cc1C	?	?	50.1µM*	?	12.4%	?
O=C(Nc1cccc(C(F)(F)F)c1)c1ccc2nc(-c3ccco3)c(-c3ccco3)nc2c1	14.0%	25.1µM*	?	?	i	-101.8*
CN(C)/C=C/c1oc2ccc(O)cc2c1[N+](=O)[O-]	-9.7%	-28.4%	-14.6%	-10.3%	-3.6%	-29.6

Screens as filed in PubChem BioAssay.
